Results from PubChem BioAssay (NCI).
About 83,000 compounds went through this panel and 20% of them were active in at least one assay; those are over-represented in the sample as a whole.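 A percent growth of 40 corresponds to 60% growth inhibition; 0 means no net growth; -100 means all cells died. Active threshold: below 10.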 Unmarked numbers belong to inactive results. Calls of active or inactive are those of the source.

Columns and labels:
Test in all cases: NCI-60 one-dose screen, 48 h (100 = growth as untreated, 0 = no growth, -100 = all killed)
Conditions in all cases: 10 µM unless noted
NCI-H23 lung = tested on: NCI-H23 lung
NCI-H226 lung = tested on: NCI-H226 lung
NCI-H322M lung = tested on: NCI-H322M lung
HOP-62 NSCLC = tested on: HOP-62 NSCLC
NCI-H460 lung = tested on: NCI-H460 lung
HOP-92 NSCLC = tested on: HOP-92 NSCLC
NCI-H522 lung = tested on: NCI-H522 lung
A549/ATCC NSCLC = tested on: A549/ATCC NSCLC
786-0 renal = tested on: 786-0 renal
COLO 205 colon = tested on: COLO 205 colon

Compound	growth (NCI-H23 lung)	growth (NCI-H226 lung)	growth (NCI-H322M lung)	growth (HOP-62 NSCLC)	growth (NCI-H460 lung)	growth (HOP-92 NSCLC)	growth (NCI-H522 lung)	growth (A549/ATCC NSCLC)	growth (786-0 renal)	growth (COLO 205 colon)
CCOC(=O)c1c(O)cc(-c2ccccc2)cc1-c1sc(N(C)Cc2ccccc2)nc1Cl	98.7%	94%	106%	104%	102%	91.3%	86.4%	98.8%	-97.1% (active)	106%
COc1ccc(CNC(=O)COc2ccc(/C=N/Nc3nc4ccccc4s3)cc2)cc1	33.9%	18%	30.2%	39.3%	-12.6% (active)	-24.8% (active)	31.1%	26.5%	-6.47% (active)	64%
COc1ccc(-c2ncc(-c3ccccc3)[nH]2)cc1OC	101%	100%	218%	112%	112%	93%	108%	110%	-10.5% (active)	145%
C=CCn1c(SCC(=O)Nc2ccc(C(=O)/C=C/c3cc(OC)c(OC)c(OC)c3)cc2)nnc1-c1cc(OC)c(OC)c(OC)c1	55.2%	35.9%	85.5%	55%	31.4%	82.2%	47%	47.2%	53.6%	41.2%
CCCCCCCCCCCCCCCC(=O)OC[C@@]1(O)C[C@@]23CC[C@@H]4C(C)(C)CCC[C@@]4(C)[C@@H]2CC[C@H]1C3	102%	98.3%	114%	106%	98.4%	117%	89.3%	103%	27.9%	112%
O=C(N/N=C/c1cccc(O)c1)c1ccccc1Nc1cccc(C(F)(F)F)c1	96.4%	76.7%	77.9%	73%	102%	63%	90.3%	29.1%	43.5%	117%
CC(C)(C)CC(C)(C)Nc1c(-c2ccc(C(F)(F)F)cc2)nc2cnccn12	82.4%	92.5%	103%	92.7%	89.5%	82.6%	67.4%	83.1%	-12.3% (active)	96%
COc1ccc(CC(C)=C(c2ccc(OCCN(C)C)cc2)c2ccc(OCCN(C)C)cc2)cc1	89.3%	88.9%	85.8%	82.6%	79.6%	37.1%	79.5%	77.1%	68.1%	67.3%
COc1ccc(/C=C/C(=O)c2ccc(OC)c(OC)c2)cc1O	73.1%	86.3%	78.6%	39.7%	44.2%	29.1%	51.9%	26.4%	98.2%	104%
CC(C)(C#N)N1CCN(c2ccccc2Cl)CC1	98.8%	103%	94.8%	102%	104%	98%	90.9%	95.1%	97.9%	113%
Nc1c(Cl)cc([N+](=O)[O-])cc1Br	93%	93.7%	103%	109%	114%	74.8%	88.1%	99.6%	87.8%	118%
C(=N\Nc1ncc(-c2cc3cc4c(cc3o2)OCO4)s1)/c1c[nH]c2ccccc12	-25.8% (active)	-56.3% (active)	26.7%	-18.4% (active)	-27.2% (active)	-0.218% (active)	-42.2% (active)	-38.6% (active)	-40% (active)	-28.8% (active)
O=C(Nc1ccc(F)cc1)c1c(NC(=O)C(F)(F)F)sc2c1CCCCC2	-5.63% (active)	-6.78% (active)	11%	-23.5% (active)	2.16% (active)	-28.5% (active)	2.42% (active)	5.88% (active)	-10.4% (active)	-18.6% (active)
COc1ccc(/C=N/NC(=O)c2cccc3cc[nH]c23)cc1O	55.7%	90.4%	49.8%	36.3%	7.44% (active)	57.2%	54.8%	50.5%	30.9%	55.7%
O=C(Nc1nc2ccc(C(=O)N3CCN(c4ccc(Cl)c(Cl)c4)CC3)cc2s1)c1ccc(NCCc2ccccc2)c([N+](=O)[O-])c1	93.3%	87.8%	95.5%	96.6%	110%	91.7%	75.9%	97.9%	107%	108%
COc1cc2nc(-c3ccc(C(F)(F)F)cc3)cc(OCCCN3CCC(O)CC3)c2cc1OC	57.9%	-9.29% (active)	61.1%	45.3%	16.5%	19.9%	10.5%	27.7%	42.7%	26.5%
CC1=CC2(C)/C=C(C)/C=C\CC(O)/C=C3/C=CC(=C4C(=O)OC2(CC1C)C4=O)OC3 (stereo not given)	-97.5% (active)	59.4%	98.8%	90.9%	29.2%	-75.7% (active)	-50.5% (active)	8.64% (active)	-92.1% (active)	-80.5% (active)
O=C(CN1CCOCC1)Nc1ccc2ncnc(Nc3ccc(Oc4cccc(F)c4)c(Cl)c3)c2c1	96.7%	89.8%	20.1%	84.9%	80.2%	67.4%	20.7%	66.3%	74.3%	91.7%
FC(F)(F)c1cccc(Nc2ccccc2)c1	94.2%	97.6%	109%	105%	104%	101%	98.6%	97.3%	101%	105%
COc1ccc2c(Nc3ccc(NS(C)(=O)=O)cc3)c3ccccc3nc2c1	-18.6% (active)	-27.1% (active)	9.34% (active)	-0.998% (active)	-21.8% (active)	-16.6% (active)	-58.6% (active)	-71.2% (active)	18.4%	-74.1% (active)
COc1ccc(C(=O)c2cc3c(N)c(C(=O)Nc4ccc(Cl)cc4)sc3nc2C)cc1	89.7%	57.1%	87.1%	37.5%	68.4%	78.2%	43.8%	77.1%	81.6%	85.8%
CN1C(=O)N(C)[C@H]2NC(NN)=N[C@H]21	103%	93.3%	91.2%	98.8%	103%	90.3%	102%	97.9%	99.8%	104%
Cn1/c(=N/NC(N)=S)ccc2ccccc21	94.9%	88.9%	82.4%	98.6%	108%	109%	88.9%	97.7%	104%	114%
Cn1c(=O)c2[nH]c(CCCc3nc4c([nH]3)c(=O)n(C)c(=O)n4C)nc2n(C)c1=O	117%	105%	114%	97.4%	105%	101%	112%	105%	107%	111%
ClCC1(Cn2cnc3c(Cl)nc(Cl)nc32)COC1	69.1%	87.7%	100%	103%	86.5%	73.1%	71.9%	57.5%	88.4%	80.2%
Cc1[nH]c(C(=O)Nc2ccccc2OCc2cccc(C(=O)NCCN)c2)c(Cl)c1Cl	78%	87.8%	81.9%	69.2%	51.8%	84.6%	80.9%	63.8%	33.9%	68.7%
CCCCCCCCCCCCC1CCC/C=C\CCC(=O)O1 (stereo not given)	88.6%	100%	117%	111%	104%	111%	91.8%	55%	95.4%	101%
